KCNQ2 block: KCNQ2 (rat) channel inhibition | O88943 | CHO-K1 KCNQ2, FluxOR thallium flux, 20 min; active compounds read low | B-score at 10 µM | 310,000 tested, 1.1% active;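 active = fluorescence ratio B-score at most minus 3 library SDs, with starting brightness B-score within 2 library SDs, cut at about -5.5 in these data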
Target sequence (O88943 whole entry, looked up): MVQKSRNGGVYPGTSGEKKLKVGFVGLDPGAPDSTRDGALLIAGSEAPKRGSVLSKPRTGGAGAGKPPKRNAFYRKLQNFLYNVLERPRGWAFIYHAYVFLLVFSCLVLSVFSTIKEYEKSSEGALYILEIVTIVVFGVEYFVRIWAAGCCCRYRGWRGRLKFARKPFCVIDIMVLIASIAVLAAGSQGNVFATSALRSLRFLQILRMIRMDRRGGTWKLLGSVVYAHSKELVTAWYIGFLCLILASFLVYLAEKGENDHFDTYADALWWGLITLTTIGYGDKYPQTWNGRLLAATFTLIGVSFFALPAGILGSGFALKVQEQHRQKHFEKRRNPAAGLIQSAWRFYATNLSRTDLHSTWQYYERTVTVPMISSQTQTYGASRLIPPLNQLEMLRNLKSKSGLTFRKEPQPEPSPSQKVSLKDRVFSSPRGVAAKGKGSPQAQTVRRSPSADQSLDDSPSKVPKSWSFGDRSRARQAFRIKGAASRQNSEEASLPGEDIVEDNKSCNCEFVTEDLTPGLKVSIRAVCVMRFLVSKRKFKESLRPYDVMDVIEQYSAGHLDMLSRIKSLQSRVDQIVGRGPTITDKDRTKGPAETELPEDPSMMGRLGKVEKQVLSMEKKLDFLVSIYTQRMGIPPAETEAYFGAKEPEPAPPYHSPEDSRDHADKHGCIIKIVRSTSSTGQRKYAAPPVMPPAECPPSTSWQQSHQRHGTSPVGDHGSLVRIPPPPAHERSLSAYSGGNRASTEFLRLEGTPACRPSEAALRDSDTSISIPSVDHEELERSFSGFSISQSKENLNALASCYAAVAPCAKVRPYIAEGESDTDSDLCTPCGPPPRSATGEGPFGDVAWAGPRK
KCNQ2 enhance: enhances the rat KCNQ2 potassium channel | CHO-K1 KCNQ2, FluxOR thallium flux fluorescence; active compounds read high | O88943 | B-score at 10 µM | 310,000 tested, 0.54% active;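 active = fluorescence ratio B-score at least 3 SD of library B-scores, with initial fluorescence B-score within 3 of them, cut at about 5.3 in these data; same plate scores as AID 2156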;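 note: B-score of peak minus minimum over baseline fluorescence ratio after K+ and Tl+ stimulus; positive B-score means potentiation of KCNQ2 with more thallium influx and brighter signal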
KCNQ2 inh conf: rat KCNQ2 channel inhibition, confirmatory screen. KCNQ2-expressing cells, thallium flux; active compounds read low. 1,000 tested, 57% active. shares compounds with KCNQ2 block. activity change, negative = inhibition, % at 10 µM. AID 493025
KCNQ1 spec: selectivity of KCNQ2 inhibitors against human KCNQ1 | shares compounds with KCNQ2 block | KCNQ1-expressing cells, FluxOR thallium flux fluorescence; active compounds read low | activity change, negative = inhibition, % at 10 µM | 1,000 tested, 15% active | AID 493026;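 active = activity change at least 3 SD of negative controls below their mean in both duplicate wells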;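 note: CHO cells stably transfected with KCNQ1 and depolarized by potassium stimulus; peak minus minimum fluorescence over baseline after thallium addition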
CHO parental ctr: counter-screen for KCNQ2 inhibitors: effect in parental CHO cells; thallium flux counter-screen; active compounds read low; 1,000 tested, 14% active; shares compounds with KCNQ2 block; AID 493029; activity change, % at 10 µM
KCNQ2 patch conf: rat KCNQ2 inhibition confirmed by electrophysiology. AID 588531. calls only at 10 µM. KCNQ2-expressing cells, automated patch clamp current. 550 tested, 49% active. shares compounds with KCNQ2 block
A number is an active result; – = inactive; · = not tested or not shown; + = active, no number. Sampled rows, rich in hits. Any-hit rate of the full collection: about 1.6%. Unless noted, the rule behind the calls is not given here.

SMILES	KCNQ2 block	KCNQ2 enhance	KCNQ2 inh conf	KCNQ1 spec	CHO parental ctr	others
CN(Cc1ccccc1F)C(=O)c1ccccc1Sc1ccccc1C#N	–	·	·	·	·
Cc1cccc(C)c1OCCNC(=O)OCc1ccccc1	-6.9	–	–	–	–
Cc1ccc(C)c(NC(=O)CCN2CCN(c3ccccc3F)CC2)c1	–	·	·	·	·
CS(=O)(=O)N(CC(=O)N1CCN(C(c2ccccc2)c2ccccc2)CC1)C1CCCCC1	–	–	·	·	·
O=C1NC2(Nc3ccccc31)C(=O)Nc1ccccc12 (centres undefined)	–	–	·	·	·
O=C1CC(NS(=O)(=O)c2ccc3ccccc3c2)CN1c1ccccc1 (centres undefined)	–	·	·	·	·
Cc1cc(O)cc(=O)n1Cc1ccccc1	–	–	·	·	·
Cc1cccc(/C(N)=N/OC(=O)N2c3ccccc3Sc3ccccc32)c1	-6.8	–	–	–	–
O=C(NCc1ccccc1Cl)c1ccc(NC2=NC3CS(=O)(=O)CC3S2)cc1 (centres undefined)	–	–	·	·	·
CCN(CC)S(=O)(=O)c1ccc(N2CCOCC2)c(NC(=O)COc2ccccc2)c1	-6.78	–	-31.0%	–	–	KCNQ2 patch conf=+
Cc1nc2c(-c3ccc(F)cc3)c(C)nn2c(C)c1CCC(=O)N1CCN(c2ccccc2)CC1	–	·	·	·	·
Cc1cccc(Oc2cc(NC(=O)c3ccccc3)cc([N+](=O)[O-])c2)c1	-7.32	–	–	–	–
COc1ccc(OC)c(Cc2nnc(CCC(=O)N3CCCCC3c3nccs3)o2)c1 (centres undefined)	–	·	·	·	·
C[C@H](NC(=O)CCCOc1ccc(Cl)cc1Cl)c1nnc2ccccn12	–	–	·	·	·
Cc1cc(C(=O)CSc2ccc(Cl)cc2)cc(C)c1OC(=S)N(C)C	-8.7	–	–	–	–
O=C(CN(Cc1ccco1)S(=O)(=O)c1ccccc1)N/N=C/c1ccccc1C(=O)O	–	–	·	·	·
C=CCNC(=O)/C(C#N)=C/c1ccccc1Cl	-6.7	–	–	–	–
O=C(Oc1ccc2ccccc2c1Br)N1CCCCCC1	-6.7	–	–	–	–
O=S(=O)(NCc1ccc(Cl)cc1)c1cccc2cccnc12	–	–	·	·	·
CCOC(=O)C1CCN(C(=O)c2cc(C)n(C(C)(C)C)n2)CC1	–	·	·	·	·
O=C(CCN1CCN(c2ccccc2)CC1)c1ccc(Br)cc1	-8.24	–	-22.0%	–	–	KCNQ2 patch conf=–
N#Cc1ccc(-c2nc3ccc(Br)cc3c(=O)n2O)cc1	–	–	·	·	·
C=CCNC(=O)COc1cc(C)cc(C)c1C	–	·	·	·	·
CCCCNC(=O)Cn1c2c(c(-c3ccccc3Cl)cc1=O)CCC2	–	–	·	·	·
COC(=O)c1c2c(nc3ccccc13)CCC2	–	–	·	·	·
SMILES	KCNQ2 block	KCNQ2 enhance	KCNQ2 inh conf	KCNQ1 spec	CHO parental ctr	others
COc1ccccc1CC(=O)NC1CCCCCC1	–	–	·	·	·
O=S(=O)(C/C(=C/CO)S(=O)(=O)c1ccccc1)c1ccccc1	-8	–	–	–	–
CCOC(=O)c1c(C)n(CCNC(C)=O)c2ccc(OC)cc12	–	·	·	·	·
Cc1c(CN2CCC(CO)(CC3CCCCO3)CC2)cnn1C (centres undefined)	–	–	·	·	·
C=CCc1c(C)nc(SCc2ccccc2)[nH]c1=O	–	–	·	·	·
O=C(/C=C/Nc1ccc(Nc2ccccc2)cc1)c1cccs1	-7.3	–	–	–	–
Nc1cn(C2OC(CO)C(O)C2O)c(=O)[nH]c1=O (centres undefined)	–	–	·	·	·
C=CCn1c(SCC(=O)Nc2ccc(C(=O)O)cc2)nnc1-c1cccnc1	–	·	·	·	·
CN(C)S(=O)(=O)c1ccc(N2CCCC2)c(C(=O)NNC(=O)COc2ccc(Cl)cc2)c1	-7	–	–	–	–
Cc1cccc(-c2cc(C(=O)Nc3cccnc3)c3ccccc3n2)c1	-8	–	-47%	-48%	-46%	KCNQ2 patch conf=+
O=C(NC(=S)Nc1cccc(Cl)c1Cl)C1CC1	–	·	·	·	·
CSc1nc(Cl)c(Cc2ccc(OC(C)C)cc2)c(N2CCOCC2)n1	-11.1	–	–	–	–
CN1/C(=C\C(=O)Nc2cccc(Cl)c2)C(C)(C)c2ccccc21	-7.13	–	-20.5%	–	–	KCNQ2 patch conf=–
Cc1ccccc1OCC(=O)N1N=C(C(F)(F)F)CC1(O)C(C)(C)C (centres undefined)	-8.2	–	–	–	–
O=C(O)Cc1sc(Nc2ccc(F)cc2)nc1-c1cccs1	–	·	·	·	·
c1ccc(CN(Cc2ccco2)C(c2ccncc2)c2nnnn2C2CCCC2)cc1 (centres undefined)	–	·	·	·	·
CCOC(=O)N1CCc2c(sc3c2c(=O)n(Cc2ccccc2)c(=O)n3Cc2ccc(C)cc2)C1	-7.73	–	–	–	–
Cc1cc(NCc2ccccc2)nc2ccccc12	–	–	·	·	·
CC(=O)N1N=C(c2ccccc2)CC1c1ccc(F)cc1 (centres undefined)	–	·	·	·	·
Cc1c(CC(=O)N2CCC(C(=O)O)CC2)c(=O)oc2cc3c(cc12)CCC1(CCCCC1)O3	–	–	·	·	·
COC(=O)CN1C(=O)Nc2ccc(Cl)cc2C1c1ccccc1 (centres undefined)	–	–	·	·	·
COc1ccccc1CC(NC(C)=O)C(=O)NC1CCN(C(=O)c2ccc(C)cc2)CC1 (centres undefined)	–	·	·	·	·
CCOC(=O)c1c(C)n(-c2ccc(C)cc2)c2ccc(OCC(O)CNCCCO)cc12 (centres undefined)	-11	–	–	–	–
CC(C)(C)Sc1ccc([N+](=O)[O-])cc1C(=O)Nc1ccncc1	–	–	·	·	·
Cc1ccc(-c2nc(=O)[nH]c3ccc(Br)cc23)cc1	–	–	·	·	·
SMILES	KCNQ2 block	KCNQ2 enhance	KCNQ2 inh conf	KCNQ1 spec	CHO parental ctr	others
CC(C)OP(=O)(OC(C)C)C1(NS(=O)(=O)c2ccc(Cl)cc2)C=C(Cl)C(=O)C(Cl)=C1	–	–	·	·	·
CN(c1nc2ccccc2nc1Cl)S(=O)(=O)c1ccccc1	–	·	·	·	·
COc1cc2c(C(=O)N3CCN(c4ccccc4)CC3)c(C)oc2cc1Br	-7.4	–	-37%	–	–	KCNQ2 patch conf=+
O=C(CCC(=O)N(CC(=O)NC1CCCC1)c1cccc(F)c1)Nc1nccs1	–	–	·	·	·
O=C(OCC(=O)N1CCC(Cc2ccccc2)CC1)c1ccccc1	–	–	·	·	·
COc1cc(NC(=O)CN(C)S(=O)(=O)c2ccc3c(c2)CC(C)N3C(C)=O)cc(OC)c1 (centres undefined)	–	–	·	·	·
COc1ccc(/C(C)=N/NC(=O)CNC(=O)c2ccco2)c(OC)c1	–	–	·	·	·
CC(C)(C)n1nnnc1C(c1ccc(C#N)cc1)N1CCCC2(CCCCC2)C1 (centres undefined)	-7.08	–	-37.0%	-38.0%	-37.0%	KCNQ2 patch conf=–
O=C(NNC(=S)NC(=O)c1ccc(Br)cc1)c1ccc([N+](=O)[O-])cc1	–	–	·	·	·
COc1cc(/C=N/NC(=O)Cc2ccc(Br)cc2)cc(OC)c1O	–	–	·	·	·
Clc1ccccc1N1CCN(Cc2c[nH]c3ccccc23)CC1	–	·	·	·	·
O=[N+]([O-])c1cccc(OCCN2CCC(Cc3ccccc3)CC2)c1	-8.2	–	–	–	–
O=C(Nc1cccc(F)c1)c1ccc(Br)o1	–	–	·	·	·
O=C(Nc1ccccc1N1CCCCC1)c1cc(S(=O)(=O)N2CCOCC2)ccc1Cl	-9	–	-28.5%	–	–	KCNQ2 patch conf=+
Cc1ccc2nc(NC3=NC(CC(=O)O)C(=O)N3)nc(C)c2c1 (centres undefined)	–	·	·	·	·
COCCCN1C(=O)C(=O)/C(=C(/O)c2ccc(S(=O)(=O)N3CCOCC3)cc2)C1c1cccc(Cl)c1 (centres undefined)	–	·	·	·	·
COC(=O)c1sc2nc(N3CCCCC3)c3c(c2c1N)CCCC3	–	–	·	·	·
